Results filed as inconclusive are left out. Active and inactive are the calls of the source. The calls were made as follows: active = hit-call score of the fitted dose curve at least 0.9, where 1 is the maximum; inconclusive = response in the unintended direction; inactive = score below 0.9.

Chain of PGR (gene 5241) (P06401 whole entry, looked up): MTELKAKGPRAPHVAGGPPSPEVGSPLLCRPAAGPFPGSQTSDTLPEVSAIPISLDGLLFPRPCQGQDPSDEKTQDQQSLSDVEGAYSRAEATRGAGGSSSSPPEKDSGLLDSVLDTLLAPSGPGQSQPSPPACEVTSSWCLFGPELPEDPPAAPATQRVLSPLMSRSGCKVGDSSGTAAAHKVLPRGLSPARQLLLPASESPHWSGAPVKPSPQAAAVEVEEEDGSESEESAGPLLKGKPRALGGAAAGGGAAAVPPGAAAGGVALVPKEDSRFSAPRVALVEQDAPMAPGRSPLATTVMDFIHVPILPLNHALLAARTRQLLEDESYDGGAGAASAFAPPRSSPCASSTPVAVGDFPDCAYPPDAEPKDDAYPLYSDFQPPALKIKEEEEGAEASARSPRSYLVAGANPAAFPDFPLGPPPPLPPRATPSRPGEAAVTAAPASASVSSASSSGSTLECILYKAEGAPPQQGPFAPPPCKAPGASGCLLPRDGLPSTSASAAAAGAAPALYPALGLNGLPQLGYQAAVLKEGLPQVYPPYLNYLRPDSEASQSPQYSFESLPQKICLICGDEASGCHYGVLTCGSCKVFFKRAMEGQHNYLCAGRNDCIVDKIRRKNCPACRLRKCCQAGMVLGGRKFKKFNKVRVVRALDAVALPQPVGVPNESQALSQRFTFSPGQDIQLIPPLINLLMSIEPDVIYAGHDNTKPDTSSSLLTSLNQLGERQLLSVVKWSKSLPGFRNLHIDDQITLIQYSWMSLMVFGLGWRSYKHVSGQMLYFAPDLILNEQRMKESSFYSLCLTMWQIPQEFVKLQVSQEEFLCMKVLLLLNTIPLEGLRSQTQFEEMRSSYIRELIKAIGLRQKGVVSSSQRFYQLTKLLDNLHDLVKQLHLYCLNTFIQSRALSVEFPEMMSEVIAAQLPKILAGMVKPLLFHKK

System in the first test: not listed separately
Description: TOX21_PR_BLA_Followup_Agonist_viability: Viability Assessment in the Tox21 HEK293 Progesterone Receptor (PR) Agonism Beta-lactamase Follow-Up Assay (AID 2283935).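 Also: signal loss means lower viability so actives are cytotoxic.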 The procedure, abridged: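 Cells were plated in medium with 2% charcoal-stripped FBS and rested 6 hr. Compounds in DMSO were then added for 16 hr at 37C, followed by the FRET substrate step and CellTiter-Glo luminescence after 30 min.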
Take `COc1ccc(-c2coc3cc(O)cc(O)c3c2=O)cc1`: the call was inactive.
Consider `Oc1ccc(-c2ccccc2)c(Cl)c1`, for which the result was inactive.
On the same count and under the same terms, next, `Nc1ccc(C(=O)OCCCOC(=O)c2ccc(N)cc2)cc1`: “inactive”; `c1ccc2c(c1)[nH]c1ccccc12`: “inactive”.

System in the next test: not listed separately
Description: TOX21_PR_BLA_Followup_Antagonist_viability: Viability Assessment in the Tox21 HEK293 Progesterone Receptor (PR) Antagonism Beta-lactamase Follow-Up Assay (AID 2283936).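 Also: cells exposed to compound with R5020 agonist for 16 h; hits lower the luminescence signal meaning cytotoxicity.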 The procedure, abridged: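 PR-UAS-bla HEK293T cells in medium with 2% charcoal-stripped FBS were treated with compounds plus R5020 for 16 hr at 37C. After the beta-lactamase read, CellTiter-Glo was added to the same wells and luminescence read after 30 min at room temperature.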
For `COc1ccc(-c2coc3cc(O)cc(O)c3c2=O)cc1`, the call was inactive.
Same read-out and setting: under `Oc1ccc(-c2ccccc2)c(Cl)c1` stands “inactive”.
Take `Nc1ccc(C(=O)OCCCOC(=O)c2ccc(N)cc2)cc1`: the outcome was inactive.
On the same count and under the same terms, next, `c1ccc2c(c1)[nH]c1ccccc12`: “inactive”.

Another test has as its target PGR (gene 5241) (UniProt P06401). Description: TOX21_PR_LUC_Followup_Antagonist: Tox21 HEK293 Progesterone Receptor (PR) Antagonism Luciferase Follow-Up Assay (AID 2283938).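 Also: curve fitted upward as signal gain over DMSO baseline despite antagonist label.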 The source says: TOX21_PR_LUC_Followup is a secondary assay for specificity for the TOX21_PR_BLA_Agonist assay. To differentiate true PR agonists from cytotoxic substances, this follow up assay is multiplexed with a cell viability assay.TOX21_PR_LUC_Followup_Antagonist is one of one assay component(s) measured or calculated from the TOX21_PR_LUC_Followup assay. It is designed to make measurements of luciferase induction, a form of inducible reporter, as detected with bioluminescence signals by CellTiter-Glo Luciferase-coupled ATP quantitation technologyData from the assay component TOX21_PR_LUC_Followup_Antagonist was analyzed into 1 assay endpoint. This assay endpoint, TOX21_PR_LUC_Followup_Antagonist, was analyzed in the positive analysis fitting direction relative to DMSO as the negative control and baseline of activity. Using a type of inducible reporter, gain-of-signal activity can be used to understand changes in the reporter gene as they relate to the gene NR3C3. Furthermore, this assay endpoint can be referred to as a primary readout, because the performed assay has only produced 1 assay endpoint. To generalize the intended target to other relatable targets, this assay endpoint is annotated to the nuclear receptor target family, where the subfamily is steroidal.
Quality Control Precautions: Maintain cells below 85-90% confluence in culture medium. For assay purpose, the cells should be cultured in assay medium with 10% charcoal stripped FBS for 5 days with alternate day medium changed to fresh medium. Especially while in assay culture, the cells should not reach more than 85% confluence as they would become harder to detach if they reach over confluence.Assay Protocol: HEK293-PR-A-luc cells were dispensed at 3,000 cells/5 uL/well of culture medium into white wall/solid-bottom 1536-well plates using a Multidrop Combi (ThermoFisher Scientific, Waltham, MA) dispenser. After the assay plates were incubated at 37C and […] for 5 h, 23 nL of compounds dissolved in DMSO, positive controls or DMSO only was transferred to the assay plate by a Pintool station (Kalypsys, San Diego, CA). The plates were incubated at 37C and […] for 16 h. Then 4 uL of ONE-Glo reagent (Promega, Madison, WI) was added to each plate using a BioRAPTR Flying Reagent Dispenser (FRD) workstation (Beckman Coulter, Indianapolis, IN, USA) and luminescence was quantified on a ViewLux (PerkinElmer, Shelton, CT) plate reader after 30 min incubation at room temperature.
As a reminder, the AC50 is the concentration giving half of the maximal activity seen. As for `COc1ccc(-c2coc3cc(O)cc(O)c3c2=O)cc1`, the concentration at half-maximal activity (AC50) is 81.7 µM (active).
Take `Oc1ccc(-c2ccccc2)c(Cl)c1`: the AC50 was 29.7 µM (active).
For `Nc1ccc(C(=O)OCCCOC(=O)c2ccc(N)cc2)cc1`, the compound was called inactive.
In the case of `c1ccc2c(c1)[nH]c1ccccc12`, the call was inactive.

These data come from PubChem BioAssay (EPA / NIEHS).
